p53null 39C tox = p53 null cell cytotoxicity, nonpermissive temperature; Potency, µM (top dose mostly 46.1 µM), without a hit: at the highest dose activity, negative = cell killing, actives largely listed as cytotoxic; 55,000 compounds, 0.97% hits; H1299 p53-null (neo) cells, 39C, ATPlite viability, 24 h; AID 904;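 also: potency is read from the fitted curve at half-maximal effect; 0% = DMSO only and -100% = full killing by 100 µM tamoxifen; nearly all actives have a fitted effect of over 50% in size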
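Cells seeded at 600/well, 37C overnight. Compound added (up to 46 uM), plates shifted to 39C for 24 hr. ATPlite added, luminescence read after 20 min at room temperature.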
NTMT1 inh = blocks human N-terminal methyltransferase 1 activity; 59,000 compounds, 2.5% hits; NTMT1 MTase-Glo SAH luminescence, purified enzyme; Potency, µM (series often up to 114 µM), for the others: top-dose activity change, negative = inhibition, most hits filed as inhibitors; Q9BV86;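 also: potency is read from the fitted curve at half-maximal effect; plate controls were DMSO vehicle for no effect and no enzyme for full effect; nearly all actives have a fitted effect of over 65% in size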
FH mod = Identification of activators of human fumarate hydratase by quantitative high-throughput screening; FH coupled MDH/diaphorase resazurin fluorescence, 15 min; AID 1347055, 2019; Potency, µM (series often up to 79.9 µM), inactives show top-dose activity change, negative = inhibition, most hits filed as inhibitors; 54,000 compounds, 0.22% hits; also: potency is read from the fitted curve at half-maximal effect; % is scaled to controls: 0 for no effect and ±100 for the full control effect; the screen sought activators but most active calls are inhibition curves; nearly all actives have a fitted effect of over 45% in size
DRV1 agonist = activates human resolvin D1 receptor GPR32. O75388. CHO-K1 GPR32 beta-arrestin PathHunter luminescence, 90 min; zero percent set by DMSO-only wells. activation, % at 76.9 µM. 48,000 compounds, 2.5% hits. AID 1346428;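 active = activation of at least 60% and not above a set upper limit, about 1 call in 100 departs from these limits; inconclusive = activation of 40% to 60%, or above that upper limit; inactive = activation under 40%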; also: 0% is about no effect
Target sequence (O75388 whole entry, looked up): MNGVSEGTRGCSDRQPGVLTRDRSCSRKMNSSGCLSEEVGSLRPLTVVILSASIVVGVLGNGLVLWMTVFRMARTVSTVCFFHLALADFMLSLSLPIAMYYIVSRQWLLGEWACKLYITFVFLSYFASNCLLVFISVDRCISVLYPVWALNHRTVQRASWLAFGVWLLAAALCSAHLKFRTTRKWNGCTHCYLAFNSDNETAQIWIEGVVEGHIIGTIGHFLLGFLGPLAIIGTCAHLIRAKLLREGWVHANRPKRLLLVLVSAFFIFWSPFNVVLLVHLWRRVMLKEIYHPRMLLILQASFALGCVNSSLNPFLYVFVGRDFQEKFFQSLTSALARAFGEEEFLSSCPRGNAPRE
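PathHunter enzyme-fragment complementation, CHO-K1 GPR32 stable line; 2,500 cells/well, overnight attach; cpd 90 min 37 °C 5% CO2; detection reagent 1 h RT; chemiluminescence. DMSO = EC0.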
p53null 32C tox = p53 null cell cytotoxicity, permissive temperature. H1299-neo p53 null cells, ATP luminescence, 24 h, 32C. Potency, µM (doses to about 46.1 µM), inactives show at the top dose activity change, negative = cytotoxicity, usual class: cytotoxic. 55,000 compounds, 0.62% hits;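 also: potency is read from the fitted curve at half-maximal effect; 0% = DMSO only and -100% = full killing by 100 µM tamoxifen; nearly all actives have a fitted effect of over 55% in size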
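Overnight 37C seeding (600 cells/well) of H1299-neo preceded a 24 hr, 32C exposure to compounds up to 46 uM. ATP levels, read by luminescence after 20 min at RT, indicated surviving cells.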
GALC G270D up = galactocerebrosidase G270D activity enhancement, cell-based; 145M-Twi-hGALC-G270D cells, HMU-beta-Gal fluorescence, 48 h; 45,000 compounds, 0.1% hits; AID 1159614; Potency, µM (series often up to 57.5 µM), hits mostly activators; P54803; also: potency is read from the fitted curve at half-maximal effect; 0% is about no effect; nearly all actives have a fitted effect of over 65% in size
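qHTS, 1536-well; 145M-Twi-hGALC-G270D cells (WT line also made) in DMEM/F12 + 10% FBS; compound incubation on live cells; HMU-β-gal 0.1 mM final, pH 5.2, NaTC; carbonate stop; fluorescence increase = enhanced residual activity.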
Active calls of the source: *; i = inactive; ? = inconclusive; / = no result given; [ ] = another dose, or the depositor's remark. Most compounds without a hit are left out; they make up all but 3.9% or so of the library. Unless noted, calls follow the shape of the dose curve; as a rule, active = well fitted curve in the direction sought with a large enough effect; inconclusive = small, poorly fitted or top-dose-only effect, or another doubt; inactive = no such curve, though single readings can be large; an effect the other way counts as inactive or inconclusive.

SMILES	p53null 39C tox	NTMT1 inh	FH mod	DRV1 agonist	p53null 32C tox	GALC G270D up
CCOC(C(=O)OCCN(C)C)(c1ccccc1)c1ccccc1	/	38%[57.5 µM]	-3%[53.3 µM]	-9	/	i
CN(C)[C@@H]1C(=O)C(C(N)=O)=C(O)[C@@]2(O)C(=O)C3=C(O)c4c(O)cccc4[C@@](C)(O)[C@H]3[C@H](O)[C@@H]12	/	79µM*	-1%[53.3 µM]	/	/	/
C[C@H](N)C(=O)c1ccccc1	/	112µM*	10%[162 µM]	-48	/	i
Cc1cc(C)cc(OCC(=O)Nc2ccc(-c3nc4ccccc4s3)cc2)c1	1%	12%	1%	72*	-8%	40µM*
CC(C)=CC1C(C(=O)OCc2cccc(Oc3ccccc3)c2)C1(C)C (centres undefined)	/	-3%[57.5 µM]	-8%[53.3 µM]	0	/	i
C[C@]12CC[C@H]3[C@@H](CCC4=C/C(=N/OCC(=O)O)CC[C@@]43C)[C@@H]1CC[C@@H]2O	/	3%[57.5 µM]	3%	/	/	/
CC(C)[N+](C)(CCC(C(N)=O)(c1ccccc1)c1ccccc1)C(C)C	/	40µM*	0%[53.3 µM]	8	/	i

Source: PubChem (National Center for Advancing Translational Sciences (NCATS))
